ST2 inh: inhibitors of human ST2 (IL1RL1) binding to IL-33, primary screen, biochemical, AlphaLISA | Interleukin-1 receptor-like 1 (Homo sapiens), Q01638 | AlphaLISA ST2-Fc/biotin-IL-33 interaction, 1 h | inhibition, % for hits at 17 µM | 2.3% of 78,000 active | AID 1259354, 2018; in the data active = inhibition above about 30%
Target sequence (Q01638 whole entry, looked up): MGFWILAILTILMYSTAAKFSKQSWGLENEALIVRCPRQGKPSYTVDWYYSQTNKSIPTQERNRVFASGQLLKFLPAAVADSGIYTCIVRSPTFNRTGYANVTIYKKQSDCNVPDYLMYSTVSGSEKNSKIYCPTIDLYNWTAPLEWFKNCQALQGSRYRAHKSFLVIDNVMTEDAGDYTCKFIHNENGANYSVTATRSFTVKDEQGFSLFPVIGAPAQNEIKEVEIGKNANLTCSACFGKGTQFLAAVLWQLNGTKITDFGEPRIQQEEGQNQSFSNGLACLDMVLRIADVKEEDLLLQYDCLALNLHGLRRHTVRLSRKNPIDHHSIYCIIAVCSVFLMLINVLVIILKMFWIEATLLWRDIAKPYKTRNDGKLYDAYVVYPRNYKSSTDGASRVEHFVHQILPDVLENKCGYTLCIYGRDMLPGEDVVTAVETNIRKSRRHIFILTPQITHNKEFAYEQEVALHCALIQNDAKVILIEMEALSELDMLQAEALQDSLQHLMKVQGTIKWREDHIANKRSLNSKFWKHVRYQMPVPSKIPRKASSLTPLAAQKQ
* = called active by the depositor; i = inactive; ! = not confirmed by another sample. Shown is part of a subset that was picked to be rich in hits.

SMILES	ST2 inh
CN(C)c1ncccc1CNC(=O)Cc1ccc(O)c(F)c1	i
O=c1c(NS(=O)(=O)c2cccc(F)c2)ccc2n1C[C@H]1C[C@@H]2CN(S(=O)(=O)c2cccs2)C1	44%*
COc1ccccc1NS(=O)(=O)c1ccc(Cl)cc1	i
O=C(O)c1ccc2c(c1)C(=O)N(c1cccc(Cl)c1)C2=O	i
CCN(C(=O)CCS(=O)(=O)c1cccc2nsnc12)c1ccccc1	i
COC(=O)c1cccc(NC(=S)N[C@H]2CO[C@H]3[C@@H]2OC[C@H]3OC(=O)Nc2ccc(C(C)C)cc2)c1	68%*
O=C1Nc2cc(C(=O)N3CCC4(CC3)OCCO4)ccc2SC1N1CCCCC1 (stereo not drawn)	i
COc1ccc(CC(=O)Nc2ccc(Nc3nc(C)cc(Nc4ccc(OC)cc4)n3)cc2)cc1	33%*
COc1ccc(C=Nc2cc(Cl)c(N)c(Cl)c2)cc1	85%*
Cc1cnc(NCCNC(=O)c2cccnc2)nc1N(C)C	i
CCOCCOC(=O)C1=C(C)NC2=C(C(=O)C(C(=O)OC)C(C)C2)C1c1cccc(O)c1 (stereo not drawn)	i
CCOC=NC1=C(C#N)C(c2ccccc2)C2=C(CC(C)(C)CC2=O)O1 (stereo not drawn)	59%*
CN(Cc1ccccc1)C(=O)c1cc2c(=O)n3ccccc3nc2n1C	i
Cc1cc(C)cc(Oc2coc3cc(OC(=O)C(C)C)ccc3c2=O)c1	i
Cc1sc2c(c1C)c(=O)n(-c1ccc(Cl)cc1)c(=O)n2CC(=O)NCc1ccco1	i
CC(=O)Nc1ccc(S(N)(=O)=O)cc1	i
NC(=O)CSc1oc(-c2ccccc2)nc1S(=O)(=O)c1ccc(Cl)cc1	i
Cc1ccc(C(=O)Nc2ccccc2NC(=O)c2ccc(C)o2)o1	i
COc1ccccc1NS(=O)(=O)c1ccc(C(C)(C)C)cc1	i
CCn1cc2c(c1-c1ccc(OC)cc1)c(=O)n(C)c(=O)n2C	i
Cc1sc2ncnc(Sc3nnnn3-c3ccccc3)c2c1C	44%*
COc1ccccc1NC(=O)C1=C(C)Nc2nnnn2C1c1cccc([N+](=O)[O-])c1 (stereo not drawn)	i
c1cc(N2CCOCC2)ncc1-c1noc([C@@H]2CCCN2C2CCOCC2)n1	i
COC[C@H]1CCCN1C[C@@H]1C=C(C)[C@H](Cc2nnc(-c3ccccc3F)o2)C[C@H]1C(C)C	i
CCOc1cc(C=O)cc(Br)c1OCc1ccc(C(=O)O)cc1	i
SMILES	ST2 inh
CCN(CCN(C)C)Cc1ccc(C(C)C)cc1	i
CCSc1nnc(-c2cccnc2)n1Cc1ccccc1	i
CCCC(=O)N1CCSCC1	i
CCOc1ccc(S(=O)(=O)NCCCN(CC)c2ccccc2)c2cccnc12	i
O=C1C(=O)N(CCN2CCOCC2)C(c2ccc([N+](=O)[O-])cc2)C1=C(O)c1ccccc1 (stereo not drawn)	i
CC1=C(C(=O)Nc2nc3ccccc3s2)C(c2ccc(F)cc2)C2=C(CCCC2=O)N1 (stereo not drawn)	i
O=C(NC1C=CS(=O)(=O)C1)c1ccc2[nH]c3c(c2c1)CCCC3 (stereo not drawn)	i
Cc1ccc(C2Nc3ccccc3NC3=C2C(=O)CCC3)o1 (stereo not drawn)	32%*
O=C(c1cnc(N2CCN(c3ccccn3)CC2)c2ccccc12)N1CCN(c2ccccn2)CC1	i
Cc1ccc(-c2cc3c(nn2)-c2ccccc2C3=O)cc1	34%*
COc1ccc(NC(=O)c2cc3c(=O)n4cccc(C)c4nc3n2C)c(OC)c1	i
O=[N+]([O-])c1ccc(-c2cn3ccsc3n2)cc1	i
COc1ccc(-c2csc(/C(C#N)=C/c3cccs3)n2)cc1	50%*
O=C(Nc1c2c(nn1-c1ccccc1)CSC2)c1ccc(Br)cc1	i
O=C(Nc1cccc2ccccc12)N1CCC2(CCCNC2)C1 (stereo not drawn)	i
O=C(COc1ccc2c3c(c(=O)oc2c1)CCC3)c1ccccc1	i
Cc1ccc(NS(=O)(=O)c2cccc3c(S(=O)(=O)Nc4ccc(C)cc4)cccc23)cc1	i
Cn1c(=O)c2c(nc(CN3CCN(c4ccc(F)cc4)CC3)n2CC(N)=O)n(C)c1=O	i
O=C1c2cccc([N+](=O)[O-])c2C(=O)N1C1CCCCCCC1	36%*
CCn1c(-c2ccc(S(=O)(=O)N3CCCCC3)cc2)csc1=Nc1ccccc1OC	61%*
O=Cc1ccc(S(=O)(=O)c2ccc(Cl)cc2)cc1	i
CN(C)CCC(=O)c1ccc(O)cc1	i
CNC(=O)[C@@H]1C[C@H](N)CN1C(=O)CCCOc1ccccc1	i
COc1ccc(CNc2nc(-c3cccc(OC)c3)cc(C(F)(F)F)n2)cc1	i
NC(=O)c1ccc(C(=O)c2ccc([N+](=O)[O-])cc2)cc1	i
SMILES	ST2 inh
O=C(NCCN1CCCCCC1)C1CCN(S(=O)(=O)N2CCCCC2)CC1	i
COc1ccc(Cl)cc1NC(=O)CSc1nnc(COc2cccc(C)c2)o1	i
Cc1ccc(NC(=O)CCCn2nc([N+](=O)[O-])c(Cl)c2C)cc1C	i
COc1cccc(NC(=O)CSc2nnc3ccccn23)c1	i
O=C(NCCc1ccc(Cl)cc1)c1ccc(Cn2c(=O)[nH]c3ccsc3c2=O)cc1	37%*!
Cc1cc(=O)[nH]c(SCc2ccc(Br)cc2)n1	i
O=[N+]([O-])c1ccc(S(=O)(=O)NCc2nc3cccnc3n2Cc2ccc(F)cc2)cc1	i
COc1ccc(Cl)cc1NC(=O)Cn1cnc2c(oc3ccccc32)c1=O	i
COc1ccc(N(CC(=O)Nc2ccc(F)cc2)S(=O)(=O)c2ccccc2)c(OC)c1	i
COc1ccc(-c2nnc(N)o2)cc1	i
COc1cc(Br)c(/C=C2\C(=O)N(c3ccccc3)N=C2C)cc1OC	i
O=[N+]([O-])c1ccc(N2CCN(Cc3ccoc3)CC2)cc1	i
CC(=O)c1ccc(NC(=O)N[C@H]2CO[C@H]3[C@@H]2OC[C@H]3OC(=O)Nc2cccc(C(C)=O)c2)cc1	85%*
COc1ccc(NS(=O)(=O)c2ccc(N=Cc3cc(Br)ccc3O)cc2)nn1	i
O=C(Nc1nnc(-c2cccs2)o1)c1ccc(S(=O)(=O)N2CCCCCC2)cc1	i
Cc1ccc2nc(NC(=O)c3cnccn3)sc2c1	i
CC(C)(C)n1nc2c(c1NC(=O)c1cccc(Br)c1)CSC2	i
O=C(CCS(=O)(=O)Cc1ccccc1F)NC1CC1	i
COc1ccc(Nc2cc(C)nc(Nc3ccc(NC(=O)CC(C)C)cc3)n2)cc1	i
COc1ccc(Cl)cc1NC(=O)c1cccc(Cl)c1Cl	i
O=C(CN1C(=O)c2ccccc2C1=O)Nc1ccc(Br)cc1	34%*
COc1ccc(-c2cc(C[C@H]3CNCC[C@H]3CC(=O)N3CCN(c4ccccc4)CC3)no2)cc1	i
CCN(CC)C(=O)[C@@H](C)[C@@H]1CC[C@@]2(C)CC[C@H](NC(=O)c3cnccn3)[C@@H](C)[C@@H]2[C@H]1O	i
c1ccc(-c2nnc(-c3cccnc3)o2)cc1	i
COc1ccc(CNc2oc(COc3ccc(OC)cc3)nc2C#N)cc1	i
SMILES	ST2 inh
N#CSc1ccc(NC2(c3ccccc3)C(=O)c3ccccc3C2=O)cc1	34%*
Oc1ccccc1C1=Nc2ccccc2N=C(c2ccccc2)C1	i
CCCc1cc(C(=O)N2CCCC(O)(CN(C)C)C2)ccn1 (stereo not drawn)	i
COc1ccc(Br)cc1C1C(C(=O)Nc2ccc(C)cc2C)=C(C)Nc2nnnn21 (stereo not drawn)	i
CCOc1ccc(N2COc3ccc(Br)cc3C2)cc1	i
Cc1ccc(Nc2cc(C)nc(N3CCN(S(=O)(=O)c4cc(C(C)C)ccc4C)CC3)n2)cc1	30%*
